From article PMC5540273 (PLoS ONE, 2017)

Assays:
p38-alpha = tested on: T1, p38-alpha
T1 construct: gene MAPK14

AAK1 = details: concentration: 1 μM, replicates: in singlicate; n = 1
ABL1-nonphosphorylated = details: concentration: 1 μM, replicates: in singlicate; n = 1
ABL1-phosphorylated = details: concentration: 1 μM, replicates: in singlicate; n = 1
ABL2 = details: concentration: 1 μM, replicates: in singlicate; n = 1
ACVR1B = details: concentration: 1 μM, replicates: in singlicate; n = 1
ACVR1 = details: concentration: 1 μM, replicates: in singlicate; n = 1
ACVR2A = details: concentration: 1 μM, replicates: in singlicate; n = 1
ACVR2B = details: concentration: 1 μM, replicates: in singlicate; n = 1
ACVRL1 = details: concentration: 1 μM, replicates: in singlicate; n = 1
ADCK3 = tested on: T2, ADCK3; details: concentration: 1 μM, replicates: in singlicate; n = 1
T2 construct: gene CABC1

ADCK4 = details: concentration: 1 μM, replicates: in singlicate; n = 1
AKT1 = details: concentration: 1 μM, replicates: in singlicate; n = 1
AKT2 = details: concentration: 1 μM, replicates: in singlicate; n = 1
AKT3 = details: concentration: 1 μM, replicates: in singlicate; n = 1
ALK = details: concentration: 1 μM, replicates: in singlicate; n = 1
AMPK-alpha1 = tested on: T3, AMPK-alpha1; details: concentration: 1 μM, replicates: in singlicate; n = 1
T3 construct: gene PRKAA1

p38-beta = tested on: T4, p38-beta
T4 construct: gene MAPK11

YSK4 = tested on: T5, YSK4
T5 construct: gene MAP3K19
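Throughout, for %Inh: KINOMEscan kinase panel screen.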
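Throughout, for Kd: kd values determined as follow-up on hits from a single-replicate KINOMEscan panel screen.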

Structure (SMILES): CCc1nc(-c2cccc(C)c2)c(-c2ccnc(NCc3ccccc3)c2)s1
- Kd (p38-alpha): 150 nM
- %Inh (AAK1): 10%
- %Inh (ABL1-nonphosphorylated): 35%
- %Inh (ABL1-phosphorylated): 7%
- %Inh (ABL2): 21%
- %Inh (ACVR1B): 0%
- %Inh (ACVR1): 0%
- %Inh (ACVR2A): 11%
- %Inh (ACVR2B): 0%
- %Inh (ACVRL1): 0%
- %Inh (ADCK3): 15%
- %Inh (ADCK4): 0%
- %Inh (AKT1): 4%
- %Inh (AKT2): 22%
- %Inh (AKT3): 0%
- %Inh (ALK): 0%
- %Inh (AMPK-alpha1): 3%

Structure (SMILES): COc1cc2ncn(-c3cc(OCc4sccc4Cl)c(C(N)=O)s3)c2cc1OC [GSK448459]
- %Inh (AAK1): 42%
- %Inh (ABL1-nonphosphorylated): 0%
- %Inh (ABL1-phosphorylated): 3%
- %Inh (ABL2): 17%
- %Inh (ACVR1B): 0%
- %Inh (ACVR1): 18%
- %Inh (ACVR2A): 0%
- %Inh (ACVR2B): 0%
- %Inh (ACVRL1): 0%
- %Inh (ADCK3): 0%
- %Inh (ADCK4): 39%
- %Inh (AKT1): 0%
- %Inh (AKT2): 1%
- %Inh (AKT3): 0%
- %Inh (ALK): 21%
- %Inh (AMPK-alpha1): 0%

Structure (SMILES): Cc1ccc(C(=O)NCC(N)=O)cc1-n1c(C)cc(OCc2ccc(F)cc2F)c(Br)c1=O
- Kd (p38-alpha): 0.23 nM
- Kd (p38-beta): 10 nM
- %Inh (AAK1): 0%
- %Inh (ABL1-nonphosphorylated): 57%
- %Inh (ABL1-phosphorylated): 33%
- %Inh (ABL2): 27%
- %Inh (ACVR1B): 11%
- %Inh (ACVR1): 11%
- %Inh (ACVR2A): 0%
- %Inh (ACVR2B): 4%
- %Inh (ACVRL1): 28%
- %Inh (ADCK3): 27%
- %Inh (ADCK4): 2%
- %Inh (AKT1): 29%
- %Inh (AKT2): 19%
- %Inh (AKT3): 0%
- %Inh (ALK): 0%
- %Inh (AMPK-alpha1): 30%

Structure (SMILES): NS(=O)(=O)c1cccc(-c2ccc3ncc(N4CCOCC4)nc3c2)c1 [GSK1535721]
- Kd (YSK4): 3400 nM
- %Inh (AAK1): 26%
- %Inh (ABL1-nonphosphorylated): 1%
- %Inh (ABL1-phosphorylated): 0%
- %Inh (ABL2): 0%
- %Inh (ACVR1B): 0%
- %Inh (ACVR1): 21%
- %Inh (ACVR2A): 0%
- %Inh (ACVR2B): 0%
- %Inh (ACVRL1): 0%
- %Inh (ADCK3): 28%
- %Inh (ADCK4): 9%
- %Inh (AKT1): 0%
- %Inh (AKT2): 4%
- %Inh (AKT3): 0%
- %Inh (ALK): 6%
- %Inh (AMPK-alpha1): 1%

Structure (SMILES): Cl.Nc1ncnc2occ(-c3ccc(NC(=O)Nc4cc(C(F)(F)F)ccc4F)cc3)c12 [SB-707548]
- %Inh (AAK1): 0%
- %Inh (ABL1-nonphosphorylated): 99.1%
- %Inh (ABL1-phosphorylated): 50%
- %Inh (ABL2): 81%
- %Inh (ACVR1B): 0%
- %Inh (ACVR1): 1%
- %Inh (ACVR2A): 81%
- %Inh (ACVR2B): 2%
- %Inh (ACVRL1): 0%
- %Inh (ADCK3): 10%
- %Inh (ADCK4): 28%
- %Inh (AKT1): 0%
- %Inh (AKT2): 0%
- %Inh (AKT3): 0%
- %Inh (ALK): 75%
- %Inh (AMPK-alpha1): 5%

Structure (SMILES): CCn1cnc2c(N)ncnc21 [GW345098]
- %Inh (AAK1): 0%
- %Inh (ABL1-nonphosphorylated): 33%
- %Inh (ABL1-phosphorylated): 35%
- %Inh (ABL2): 12%
- %Inh (ACVR1B): 0%
- %Inh (ACVR1): 7%
- %Inh (ACVR2A): 0%
- %Inh (ACVR2B): 0%
- %Inh (ACVRL1): 8%
- %Inh (ADCK3): 19%
- %Inh (ADCK4): 0%
- %Inh (AKT1): 0%
- %Inh (AKT2): 0%
- %Inh (AKT3): 0%
- %Inh (ALK): 0%
- %Inh (AMPK-alpha1): 29%

Structure (SMILES): CN(C(=O)c1ccc(-c2cc(-c3c[nH]nc3-c3ccccn3)ccn2)cc1)C1CCOCC1 [GW810083]
- %Inh (AAK1): 0%
- %Inh (ABL1-nonphosphorylated): 57%
- %Inh (ABL1-phosphorylated): 0%
- %Inh (ABL2): 0%
- %Inh (ACVR1B): 52%
- %Inh (ACVR1): 0%
- %Inh (ACVR2A): 0%
- %Inh (ACVR2B): 2%
- %Inh (ACVRL1): 0%
- %Inh (ADCK3): 1%
- %Inh (ADCK4): 24%
- %Inh (AKT1): 0%
- %Inh (AKT2): 0%
- %Inh (AKT3): 0%
- %Inh (ALK): 17%
- %Inh (AMPK-alpha1): 0%

Structure (SMILES): COc1cc2c(cc1OC[C@@H](O)CO)ncc1c3ccc(C#N)cc3[nH]c21
- %Inh (AAK1): 78%
- %Inh (ABL1-nonphosphorylated): 49%
- %Inh (ABL1-phosphorylated): 21%
- %Inh (ABL2): 0%
- %Inh (ACVR1B): 0%
- %Inh (ACVR1): 0%
- %Inh (ACVR2A): 0%
- %Inh (ACVR2B): 1%
- %Inh (ACVRL1): 0%
- %Inh (ADCK3): 0%
- %Inh (ADCK4): 0%
- %Inh (AKT1): 0%
- %Inh (AKT2): 0%
- %Inh (AKT3): 0%
- %Inh (ALK): 15%
- %Inh (AMPK-alpha1): 0%

Structure (SMILES): COCCNC(=O)c1ccc(-c2cc(C(=O)NC3CC3)cc(F)c2C)cc1 [GW868318]
- Kd (p38-alpha): 7.3 nM
- Kd (p38-beta): 88 nM
- %Inh (AAK1): 0%
- %Inh (ABL1-nonphosphorylated): 43%
- %Inh (ABL1-phosphorylated): 28%
- %Inh (ABL2): 12%
- %Inh (ACVR1B): 17%
- %Inh (ACVR1): 7%
- %Inh (ACVR2A): 12%
- %Inh (ACVR2B): 0%
- %Inh (ACVRL1): 9%
- %Inh (ADCK3): 14%
- %Inh (ADCK4): 0%
- %Inh (AKT1): 0%
- %Inh (AKT2): 15%
- %Inh (AKT3): 26%
- %Inh (ALK): 51%
- %Inh (AMPK-alpha1): 20%

Structure (SMILES): O=C(NCCNc1ccnc(Nc2ccc(F)cc2)n1)c1cc2ccccc2s1 [GSK1379874]
- Kd (ZAK): > 10000 nM
- %Inh (AAK1): 0%
- %Inh (ABL1-nonphosphorylated): 0%
- %Inh (ABL1-phosphorylated): 0%
- %Inh (ABL2): 7%
- %Inh (ACVR1B): 0%
- %Inh (ACVR1): 9%
- %Inh (ACVR2A): 0%
- %Inh (ACVR2B): 0%
- %Inh (ACVRL1): 0%
- %Inh (ADCK3): 0%
- %Inh (ADCK4): 27%
- %Inh (AKT1): 0%
- %Inh (AKT2): 0%
- %Inh (AKT3): 0%
- %Inh (ALK): 5%
- %Inh (AMPK-alpha1): 0%

Structure (SMILES): O=c1cc(N2CCOCC2)nc2n(Cc3cccc(F)c3)ccn12 [GSK2297430]
- %Inh (AAK1): 5%
- %Inh (ABL1-nonphosphorylated): 0%
- %Inh (ABL1-phosphorylated): 0%
- %Inh (ABL2): 2%
- %Inh (ACVR1B): 0%
- %Inh (ACVR1): 1%
- %Inh (ACVR2A): 6%
- %Inh (ACVR2B): 0%
- %Inh (ACVRL1): 14%
- %Inh (ADCK3): 9%
- %Inh (ADCK4): 0%
- %Inh (AKT1): 0%
- %Inh (AKT2): 9%
- %Inh (AKT3): 0%
- %Inh (ALK): 8%
- %Inh (AMPK-alpha1): 5%

Structure (SMILES): O=c1cc(N2CCOCC2)nc2n(Cc3cccc(Cl)c3Cl)c(C3CC3)nn12 [GSK2358994]
- %Inh (AAK1): 14%
- %Inh (ABL1-nonphosphorylated): 28%
- %Inh (ABL1-phosphorylated): 20%
- %Inh (ABL2): 5%
- %Inh (ACVR1B): 0%
- %Inh (ACVR1): 0%
- %Inh (ACVR2A): 0%
- %Inh (ACVR2B): 0%
- %Inh (ACVRL1): 9%
- %Inh (ADCK3): 11%
- %Inh (ADCK4): 0%
- %Inh (AKT1): 12%
- %Inh (AKT2): 0%
- %Inh (AKT3): 0%
- %Inh (ALK): 0%
- %Inh (AMPK-alpha1): 5%
